In the library only some 10% were active in any assay of this set; here they are far more common.
Luciferase inh: blocks purified firefly luciferase enzyme activity; purified P. pyralis luciferase, luminescence, biochemical; Potency, µM (top dose mostly 115 µM), usual class: inhibitors; 2.5% of 76,000 active; AID 1347043; note: nearly all actives have a fitted effect of over 65% in size
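Purified 10nM P. pyralis luciferase with 10uM D-luciferin and 10uM ATP in 50mM Tris acetate pH 7.5, 10mM Mg acetate, 0.01% Tween-20, 0.05% BSA. qHTS titration; luminescence read by CCD imager.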
GPT2 inh: blocks human glutamate pyruvate transaminase 2 | 0.25% of 100,000 active | Q8TD30 | Recombinant GPT2, coupled pyruvate oxidase/HRP Amplex Red fluorescence | Potency, µM (doses to about 57.7 µM), hits mostly inhibitors; note: nearly all actives have a fitted effect of over 60% in size
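Recombinant GPT2 (10ng/uL) with 250uM a-KG and 2mM L-alanine, 30 min at room temperature, in HEPES pH 7.5 buffer. Pyruvate detected by pyruvate oxidase/HRP/Amplex Red fluorescence after 30 min in the dark; AOA (50uM) as positive control.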
NPR1 antag: human Npr1 receptor antagonism; AID 1347048; HEK293 hNpr1 GloSensor cGMP, ANP-stimulated luminescence; Potency, µM (top dose mostly 46.3 µM), hits mostly inhibitors; 1.6% of 76,000 active; P16066; calls by dose curve; note: nearly all actives have a fitted effect of over 60% in size
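Compound pre-incubated 30 min at room temperature on GloSensor-loaded HEK293 cells stably carrying hNpr1 and the pGS-40F cGMP biosensor. Stimulation uses hNppA at 0.1 nM final; luminescence is taken at baseline and 20 min post-agonist.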
NIH3T3 tox: cytotoxic compounds in NIH 3T3 cells; NIH 3T3 viability, CellTiter-Glo ATP luminescence, 48-72 h; 4.3% of 94,000 active; AID 1345082; Potency, µM (highest dose often 96.7 µM), hits mostly inhibitors; note: nearly all actives have a fitted effect of over 55% in size
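NIH 3T3 cells at 400 cells/well received 23 nL of compound by pintool and were incubated 48 or 72 h at 37 °C. Viability was read as ATP-coupled CellTiter-Glo luminescence.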
HEK293 tox: HEK 293 cell cytotoxicity | HEK 293 viability, ATP luminescence (CellTiter-Glo), 48-72 h | Potency, µM (series often up to 115 µM), most hits filed as inhibitors | 6.6% of 94,000 active; note: nearly all actives have a fitted effect of over 60% in size
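Luminescence from cellular ATP, measured with CellTiter-Glo, indicates HEK 293 viability. Cells plated at 250 cells/well are treated with compound for 48 or 72 hr at 37 degree Celsius before reagent addition.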
A number is an active result; . = inactive; ? = inconclusive; / = no result given; ! = repeats disagree. Unless noted, calls come from the whole dose curve; as a rule, active = well fitted curve in the direction sought with a large enough effect; inconclusive = small, poorly fitted or top-dose-only effect, or another doubt; inactive = no such curve, though single readings can be large; an effect the other way counts as inactive or inconclusive.

SMILES | Luciferase inh | GPT2 inh | NPR1 antag | NIH3T3 tox | HEK293 tox
COc1cc(-c2cc3c(nc2-c2ccccc2)nc(C(=O)NCCN(C)C)n3C)ccn1 | . | . | . | ? | ?
COCCNC(=O)c1cc(-c2cccnc2)nc2c1cnn2C | / | . | / | ? | .
COc1ccc(C(=O)NC2CCN(c3cc(-c4ccc(F)cc4)[nH]n3)C2)cc1 (stereo unspecified) | . | ? | . | ? | ?
Cc1ccc(-c2cc(-c3cccnc3)c3cncn3c2)cn1 | . | ? | . | 40µM | ?
O=C(CC1CCCCN(Cc2ccccc2)C1=O)N1CCc2ccccc2C1 (stereo unspecified) | . | . | . | ? | 44.7µM
Cc1noc(C)c1-c1cc2c(cc(C)n2C)c(N2CCN(c3ccccn3)CC2)n1 | . | . | . | 45µM | 63µM
COC(=O)[C@@H]1Cc2c([nH]c3ccccc23)[C@@H]2C[C@@H](NC(C)C)C[C@@H](c3ccc(F)cc3)N12 | . | . | . | 28µM | 28µM
Cc1ccc(-c2noc([C@@H]3C[C@@H](O)CN3Cc3cccnc3)n2)cc1F | ? | . | ? | ? | 63.1µM
CCN(CCN(C)C)C(=O)CNCc1cc(C(N)=O)ccn1 | / | . | / | / | /
CC(=O)Nc1cccc(-c2nc(N3CCOCC3)cc3c2CN(Cc2cnn(C)c2)C3=O)c1 | . | . | . | ? | .
O=C(Cc1c[nH]c2ncc(-c3cccc(OC(F)(F)F)c3)cc12)NCc1cccnc1 | ? | ? | ? | 44.7µM | 70.8µM
COc1ccc(CC(=O)N2CCC(C(=O)N3CCC(c4nc5ccncc5[nH]4)C3)CC2)cc1 (stereo unspecified) | / | . | / | . | .
CCOC(=O)[C@@H]1[C@@H](OC)C(=O)N(C)C12CCN(C(=O)OCC(C)C)CC2 | / | / | / | ? | .
O=C(CCCc1ccccc1)N1CCC2(CC1)CC(CO)N(C(=O)c1ccccc1)C2 (stereo unspecified) | / | . | / | . | ?
Cc1ccc(C)c(-c2cc3c(=O)n(CCNC(=O)c4ccccc4F)ccn3n2)c1 | . | . | . | ? | ?
CCN1C(=O)C2CC3(CCN(Cc4ccc(F)c(F)c4)CC3)CN2C1=O (stereo unspecified) | . | . | . | ? | 32µM
Fc1cccc(CN2CCNc3cc(Nc4ccccc4)ncc3C2)c1 | 32µM | . | . | 45µM | 40µM
O=C(NC1CCN(c2cc(-c3ccc(Cl)cc3)[nH]n2)C1)c1ccc2[nH]ccc2c1 (stereo unspecified) | ? | ? | . | 40µM | ?
CC(C)NC(=O)c1nc2sccn2c1-c1ccc(F)cc1 | / | . | / | . | .
O=C1CC2(CCN(Cc3ccc(F)cc3)CC2)Oc2ccccc2N1 | . | . | . | . | ?
O=C(Cc1c[nH]c2ncc(-c3ccccc3)cc12)NCCc1ccccc1 | . | ? | ? | ? | ?
COc1cc(OC)c(NC(=O)CCn2ccn3nc4c(c3c2=O)CCCC4)cc1Cl | . | ? | . | . | .
COC(=O)C1C(O)CCC2CN3CCc4c([nH]c5ccccc45)C3CC21 (stereo unspecified) | / | . | / | / | /
Cc1nc2ccc(CN(C)c3ccc(C(=O)NC(CCC(=O)O)C(=O)O)s3)cc2c(=O)[nH]1 (stereo unspecified) | / | . | / | / | /
CN1CCCN(C(=O)C2CCCC2)c2ccccc21 | . | . | . | ? | 89.1µM
SMILES | Luciferase inh | GPT2 inh | NPR1 antag | NIH3T3 tox | HEK293 tox
Cn1ccc(Nc2nccc3c(=O)cc(-c4cn[nH]c4)oc23)n1 | . | . | . | 79µM | ?
C[C@@H](NC(=O)C[C@@H]1c2nc(NC(=O)CC(C)(C)C)sc2C[C@@H]2[C@](C)(CO)[C@H](O)CC[C@]21C)c1ccccc1 | . | . | . | ? | 40µM
Cc1cc2c(-c3ccc(CO)cc3)nc(-c3c(C)noc3C)cc2[nH]1 | . | . | . | 10µM | ?
COc1ccc(CN2C(=O)CO[C@H](c3ccc(NS(=O)(=O)c4ccc(F)cc4)cc3)[C@H]2CO)cc1 | . | . | . | 35µM | .
CCOc1ccc(CC(=O)Nc2cccn3nc(C)nc23)cc1 | . | . | . | . | .
CN(CCO)C[C@@H]1CN(C(=O)c2ccc3c(c2)CCC3)C[C@@H]1CO | . | . | . | . | .
Cc1cccc(-n2nc(C)c(CCC(=O)N(C)C(C)C)c2Oc2ccccc2)c1 | . | . | . | 16µM | 40µM
Cc1noc(-c2ccc(OC3CN(C(=O)Cc4ccccc4)C3)cc2)n1 | . | . | . | . | ?
CCc1nc(-c2ccc(OC3CCN(C(=O)COc4ccc(F)cc4)C3)cc2)no1 (stereo unspecified) | . | ? | ? | ? | ?
CN1c2cc(C(=O)Nc3ccc(C(F)(F)F)cc3)ccc2C(=O)N2CCCCC21 (stereo unspecified) | . | . | . | . | ?
O=C(Cc1ccccc1)N1C[C@@H](CO)[C@@H]2Oc3ccc(Cl)cc3[C@@H]21 | / | / | / | ? | 79.4µM
